Our source for the total cell number values is the supplement of paper PMC6135742.

Structures can show the parent of a compound that is named as a salt. Whole data set: some 2,600 compounds, median “total cell number (DAPI+ nuclei) relative to DMSO vehicle control” near -1.4, cut for the lowest 2% near -23. The full list was thinned out, with the lowest values kept by preference.

The experiment relates to jimpy (Plp1 jimpy) mouse iPSC-derived oligodendrocyte progenitor cells. The experiment in a line: total cell number (DAPI+ nuclei) relative to DMSO vehicle control (SDs above negative control mean); higher = more surviving cells. Particulars: 10 µM; 3 days.
As for `CC(C)(NS(=O)(=O)c1ccc(Oc2ccc(F)cc2)cc1)C(=O)NO`, the total cell number is -2.86.
With `CC(N)(Cc1ccc(O)c(O)c1)C(=O)O` (racemic) [(±)-3-(3,4-dihydroxyphenyl)-2-methyl-DL-alanine], the total cell number is -2.34.
The result for `N=C(N)SCCN` [2-(2-Aminoethyl)isothiourea dihydrobromide] reads -2.29; that for `CCCCNc1ncc(-c2ccc(CN3CCOCC3)cn2)c(NC2CCC(O)CC2)n1` (stereo unspecified), -8.26; that for `O=C(Nc1c[nH]nc1-c1nc2ccc(CN3CCOCC3)cc2[nH]1)NC1CC1`, -22.6.
`O=C(NC1CCOCC1)c1ccc(-c2cc(-c3c[nH]nc3-c3ccccn3)ccn2)cc1`: the total cell number was -0.803.
The molecule `O=C(O)Cn1nnc(-c2cc(N3CCC(Oc4cc(F)ccc4Br)CC3)no2)n1` had a total cell number of 3.6.
For `CC(C)N(CCCNC(=O)Nc1ccc(C(C)(C)C)cc1)C[C@H]1O[C@@H](n2cc(Br)c3c(N)ncnc32)[C@H](O)[C@@H]1O`, the total cell number is -7.77.
The result for `COC(=O)c1ccc2c(c1)NC(=O)/C2=C(\Nc1ccc(N(C)C(=O)CN2CCN(C)CC2)cc1)c1ccccc1` [Nintedanib (BIBF 1120)] reads -23; that for `CN(C)Cc1cccc(N/C(=C2\C(=O)Nc3cc(C(N)=O)ccc32)c2ccccc2)c1`, -14.3; that for `CCS(=O)(=O)Nc1ccc2c(c1)/C(=C(/Nc1ccc(CN3CCCCC3)cc1)c1ccccc1)C(=O)N2` [Hesperadin], -17.7.
With `C[C@@H]1O[C@@H](OC[C@H]2O[C@@H](Oc3c(-c4ccc(O)c(O)c4)oc4cc(O)cc(O)c4c3=O)[C@H](O)[C@@H](O)[C@@H]2O)[C@H](O)[C@H](O)[C@H]1O` [Rutin], the total cell number is -0.749.
Next, `CCCNS(=O)(=O)Nc1ncnc(OCCOc2ncc(Br)cn2)c1-c1ccc(Br)cc1` [Macitentan]: -0.584.
Next, `CC(C)[C@H](NC(=O)c1ccc2ccccc2n1)C(=O)N[C@@H](CC(=O)O)C(=O)COc1c(F)cccc1F`: 15.6.
`CC(C)C[C@H](NC(=O)[C@@H](NC(=O)c1cccc(-c2ccccc2)n1)[C@@H](C)O)B(O)O`: the total cell number was -22.6.
Next, `CC(C)C[C@H](NC(=O)[C@H](Cc1ccccc1)NC(=O)c1cnccn1)B(O)O` [Bortezomib (PS-341)]: -20.2.
As to `C=CC(N)CCC(=O)O` (racemic) [(±)-gamma-Vinyl GABA], the total cell number was -0.562.
For `COc1ccc(C2CC(=O)c3c(O)cc(OC4OC(COC5OC(C)C(O)C(O)C5O)C(O)C(O)C4O)cc3O2)cc1OC` (stereo unspecified) [Methyl-Hesperidin], the total cell number was -1.13.
Consider `NCC(O)c1ccc(O)c(O)c1` (racemic) [(±)-Norepinephrine (+)bitartrate], for which the total cell number was 0.169.
Take `Cc1nc(Nc2ncc(C(=O)Nc3c(C)cccc3Cl)s2)cc(N2CCN(CCO)CC2)n1` [Dasatinib]: the total cell number is -22.6.
In the case of `COc1cccc(C(=O)NCCN2CCN(c3ccc(Cl)cc3)CC2)c1`, the total cell number is -2.1.
